Laboratory results from PubChem BioAssay AID1159580 (chemical genetic matrix, 2015).
Screen size: about 5,500 compounds; about 2,000 (36%) were called active. Another 18% or so got no clear call; they are omitted. Cut-off read from the data, not from the text of the source: active = normalized growth mostly below about 0.91 (no sharp cut-off); inconclusive = no clear call, values can overlap the other calls; inactive = mostly above about 0.92. The list shows a part of the results.

Experiment: chemical genetic growth profiling, strain panel (AID 1159580);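 note: tested at 20 µM; growth read once vehicle control cultures reached saturation at 30 °C; 1 = growth at the plate median or of vehicle wells; lower values mean less growth of the strain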
Settings: S. cerevisiae deletion strains, growth OD

Measured: normalized growth

COc1ccc(-c2cc(=O)c3ccccc3o2)cc1OC
inactive: locus YAL013W, strain DEP1, active compounds read low 1.01 | locus YAL021C, strain ccr4, active compounds read low 0.942 | locus YBR021W, strain FUR4, active compounds read low 0.896 | locus YBR171W, strain sec66, active compounds read low 0.917 | locus YBR229C, strain ROT2, active compounds read low 1.04 | locus YCL029C, strain bik1, active compounds read low 0.974 | locus YCR088W, strain abp1, active compounds read low 0.929 | locus YDL005C, strain med2, active compounds read low 0.919 | locus YDL040C, strain nat1, active compounds read low 0.939 | locus YDL074C, strain BRE1, active compounds read low 0.981 | locus YDL101C, strain DUN1, active compounds read low 1.02 | locus YDL185W, strain tfp1, active compounds read low 1.03 | locus YDL192W, strain arf1, active compounds read low 0.989 | locus YDR001C, strain nth1, active compounds read low 0.93 | locus YDR101C, strain arx1, active compounds read low 0.95 | locus YDR150W, strain NUM1, active compounds read low 1.05 | locus YDR159W, strain sac3, active compounds read low 0.904 | locus YDR162C, strain NBP2, active compounds read low 1.01 | locus YDR195W, strain ref2 1.13 | locus YDR297W, strain sur2, active compounds read low 0.927 | locus YDR318W, strain mcm21, active compounds read low 0.999 | locus YDR334W, strain swr1, active compounds read low 0.922 | locus YDR335W, strain msn5, active compounds read low 0.925 | locus YDR388W, active compounds read low 1.01 | locus YDR502C, strain sam2, active compounds read low 0.925 | locus YEL061C, strain CIN8, active compounds read low 1.03 | locus YER015W, strain faa2, active compounds read low 0.932 | locus YER016W, strain bim1, active compounds read low 0.933 | locus YER110C, active compounds read low 1.04 | locus YER111C, strain swi4, active compounds read low 0.913 | locus YER155C, strain BEM2, active compounds read low 1.07 | locus YER167W, strain BCK2, active compounds read low 1.05 | locus YGL086W, strain mad1, active compounds read low 0.982 | locus YGL248W, strain PDE1, active compounds read low 0.97 | locus YGR135W, strain pre9, active compounds read low 0.955 | locus YGR252W, strain gcn5, active compounds read low 0.819 | locus YHR027C, strain rpn1, active compounds read low 0.93 | locus YHR030C, strain SLT2, active compounds read low 1.06 | locus YHR079C, strain IRE1 (second series), active compounds read low 1.03 | locus YHR094C, strain hxt1, active compounds read low 1.03 | locus YHR129C, strain ARP1, active compounds read low 1.03 | locus YHR200W, strain rpn10, active compounds read low 1.03 | locus YIL066C, strain RNR3, active compounds read low 1.01 | locus YIL073C, strain SPO22, active compounds read low 0.925 | locus YIL125W, strain kgd1, active compounds read low 0.976 | locus YIR030C, strain dcg1, active compounds read low 1.02 | locus YJL092W, strain hpr5, active compounds read low 0.923 | locus YJL095W, strain BCK1, active compounds read low 0.973 | locus YJL115W, strain asf1, active compounds read low 0.928 | locus YJL129C, strain trk1, active compounds read low 0.901 | locus YJL134W, strain LCB3, active compounds read low 1.05 | locus YJL154C, strain vps35, active compounds read low 0.938 | locus YJL168C, strain set2, active compounds read low 1.03 | locus YJL187C, strain SWE1 (second series), active compounds read low 0.982 | locus YJR043C, strain POL32, active compounds read low 0.979 | locus YJR075W, strain HOC1, active compounds read low 1.03 | locus YKL068W, active compounds read low 1.03 | locus YKL085W, strain MDH1 (second series), active compounds read low 1.03 | locus YKL085W, strain MDH1, active compounds read low 1.03 | locus YKL190W, strain CNB1, active compounds read low 1.03 | locus YKR001C, strain vps1, active compounds read low 0.96 | locus YKR026C, strain gcn3, active compounds read low 0.93 | locus YKR091W, strain srl3, active compounds read low 0.935 | locus YLL041C, strain sdh2, active compounds read low 0.941 | locus YLR027C, strain aat2, active compounds read low 0.926 | locus YLR039C, strain RIC1, active compounds read low 0.963 | locus YLR058C, strain SHM2, active compounds read low 1.01 | locus YLR102C, strain apc9, active compounds read low 1.03 | locus YLR262C, strain YPT6, active compounds read low 0.875 | locus YLR268W, strain sec22, active compounds read low 0.936 | locus YLR330W, strain CHS5, active compounds read low 1.04 | locus YLR342W, strain FKS1 (second series), active compounds read low 0.873 | locus YLR357W, strain rsc2, active compounds read low 0.948 | locus YLR371W, strain rom2, active compounds read low 1.04 | locus YLR384C, strain iki3, active compounds read low 0.935 | locus YLR418C, strain cdc73, active compounds read low 0.918 | locus YML016C, strain PPZ1, active compounds read low 1.05 | locus YML032C, strain rad52, active compounds read low 0.96 | locus YML124C, strain tub3, active compounds read low 1.04 | locus YMR078C, strain ctf18, active compounds read low 1.02 | locus YMR129W, active compounds read low 0.945 | locus YMR223W, strain ubp8, active compounds read low 0.99 | locus YMR231W, strain pep5, active compounds read low 0.946 | locus YMR307W, strain GAS1, active compounds read low 0.955 | locus YNL067W, strain RPL9B, active compounds read low 0.969 | locus YNL209W, strain ssb2, active compounds read low 0.936 | locus YNL233W, strain BNI4, active compounds read low 1.02 | locus YNL250W, strain rad50, active compounds read low 0.993 | locus YNL271C, strain bni1, active compounds read low 0.995 | locus YNL298W, strain CLA4, active compounds read low 0.934 | locus YNL307C, strain MCK1, active compounds read low 1.02 | locus YNL322C, strain KRE1 (second series), active compounds read low 0.953 | locus YNR052C, strain pop2, active compounds read low 0.918 | locus YOL006C, strain TOP1, active compounds read low 0.93 | locus YOL012C, strain htz1 1.9 | locus YOL147C, strain pex11, active compounds read low 1.03 | locus YOR061W, strain CKA2, active compounds read low 1.02 | locus YOR069W, strain VPS5, active compounds read low 1.02 | locus YOR080W, strain dia2, active compounds read low 0.928 | locus YOR136W, strain idh2, active compounds read low 1.02 | locus YOR144C, strain elg1, active compounds read low 0.994 | locus YOR265W, strain rbl2, active compounds read low 0.935 | locus YOR316C, strain cot1, active compounds read low 1.03 | locus YPR119W, strain clb2, active compounds read low 1.04 | locus YPR141C, strain kar3, active compounds read low 1.04 | locus YPR163C, strain tif3, active compounds read low 0.993 | locus YPR167C, strain met16, active compounds read low 1.02 | strain wtn01, active compounds read low 0.93
active: locus YAL026C, strain drs2, active compounds read low 0.838 | locus YAL030W, strain snc1, active compounds read low 0.91 | locus YBL061C, strain skt5, active compounds read low 0.898 | locus YBR009C, strain hhf1, active compounds read low 0.772 | locus YBR023C, strain chs3, active compounds read low 0.842 | locus YBR231C, strain swc5, active compounds read low 0.83 | locus YBR279W, strain paf1, active compounds read low 0.9 | locus YCL011C, strain gbp2, active compounds read low 0.824 | locus YCL016C, strain dcc1, active compounds read low 0.871 | locus YCL061C, strain MRC1, active compounds read low 0.904 | locus YCL069W, strain vba3, active compounds read low 0.921 | locus YDL035C, strain GPR1, active compounds read low 0.824 | locus YDR069C, strain doa4, active compounds read low 0.897 | locus YDR137W, strain rgp1, active compounds read low 0.681 | locus YDR392W, strain spt3, active compounds read low 0.41 | locus YEL003W, strain gim4, active compounds read low 0.9 | locus YEL037C, strain rad23, active compounds read low 0.872 | locus YEL061C, strain CIN8 (second series), active compounds read low 0.913 | locus YER155C, strain BEM2 (second series), active compounds read low 0.381 | locus YFR010W, strain ubp6, active compounds read low 0.889 | locus YGL078C, strain dbp3, active compounds read low 0.869 | locus YGL167C, strain pmr1, active compounds read low 0.878 | locus YGL173C, strain kem1, active compounds read low 0.897 | locus YGL227W, strain vid30, active compounds read low 0.912 | locus YGL240W, strain doc1, active compounds read low 0.772 | locus YGL253W, strain hxk2, active compounds read low 0.718 | locus YHR013C, strain ard1, active compounds read low 0.789 | locus YHR142W, strain chs7, active compounds read low 0.683 | locus YJL095W, strain BCK1 (second series), active compounds read low 0.823 | locus YJL164C, strain tpk1, active compounds read low 0.855 | locus YJL166W, strain qcr8, active compounds read low 0.824 | locus YJL187C, strain SWE1, active compounds read low 0.913 | locus YKL009W, strain mrt4, active compounds read low 0.801 | locus YKL160W, strain elf1, active compounds read low 0.862 | locus YLL001W, strain dnm1, active compounds read low 0.874 | locus YLL026W, active compounds read low 0.899 | locus YLR221C, strain rsa3, active compounds read low 0.872 | locus YLR258W, strain gsy2, active compounds read low 0.859 | locus YLR262C, strain YPT6 (second series), active compounds read low 0.728 | locus YLR320W, strain mms22, active compounds read low 0.597 | locus YLR342W, strain FKS1, active compounds read low 0.904 | locus YLR370C, strain arc18, active compounds read low 0.894 | locus YML120C, strain ndi1, active compounds read low 0.837 | locus YMR058W, strain fet3, active compounds read low 0.852 | locus YMR125W, strain sto1, active compounds read low 0.795 | locus YMR205C, strain PFK2, active compounds read low 0.768 | locus YNL071W, strain lat1, active compounds read low 0.665 | locus YNL248C, strain rpa49, active compounds read low 0.884 | locus YNR049C, strain mso1, active compounds read low 0.916 | locus YOR001W, strain rrp6, active compounds read low 0.864 | locus YOR070C, strain gyp1, active compounds read low 0.901 | locus YOR083W, strain WHI5, active compounds read low 0.862 | locus YOR106W, strain vam3, active compounds read low 0.806 | locus YOR184W, strain ser1, active compounds read low 0.802 | locus YOR270C, strain vph1, active compounds read low 0.539 | locus YOR290C, strain snf2, active compounds read low 0.734 | locus YPL051W, strain arl3, active compounds read low 0.854 | locus YPL078C, strain atp4, active compounds read low 0.825 | locus YPL106C, strain sse1, active compounds read low 0.788 | locus YPL240C, strain hsp82, active compounds read low 0.923
